A number with no mark means an inactive call. Active and inactive are the calls of the source.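 How the source made its calls, unless noted: active means mean inhibition over 43.08%, the solvent-only control mean plus 3 SD; inactive means the rest.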

The text below walks through data of PubChem BioAssay.

Assay [1] deals with Nuclear receptor coactivator 3 (Homo sapiens) (UniProt Q9Y6Q9). Briefly: NCOA3 GAL4-fusion reporter inhibition – cell-based, luminescence, quadruplicate, confirmation (AID 588792).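 Further: 0% = DMSO treated cells and 100% = gossypol at 36 µM.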 As to conditions: HEK293 GAL4-SRC3 luciferase reporter, at 3.6 µM, stronger effect = higher value.
Nuclear receptor coactivator 3 (Homo sapiens), sequence (Q9Y6Q9 whole entry, looked up, the tested form may be a part): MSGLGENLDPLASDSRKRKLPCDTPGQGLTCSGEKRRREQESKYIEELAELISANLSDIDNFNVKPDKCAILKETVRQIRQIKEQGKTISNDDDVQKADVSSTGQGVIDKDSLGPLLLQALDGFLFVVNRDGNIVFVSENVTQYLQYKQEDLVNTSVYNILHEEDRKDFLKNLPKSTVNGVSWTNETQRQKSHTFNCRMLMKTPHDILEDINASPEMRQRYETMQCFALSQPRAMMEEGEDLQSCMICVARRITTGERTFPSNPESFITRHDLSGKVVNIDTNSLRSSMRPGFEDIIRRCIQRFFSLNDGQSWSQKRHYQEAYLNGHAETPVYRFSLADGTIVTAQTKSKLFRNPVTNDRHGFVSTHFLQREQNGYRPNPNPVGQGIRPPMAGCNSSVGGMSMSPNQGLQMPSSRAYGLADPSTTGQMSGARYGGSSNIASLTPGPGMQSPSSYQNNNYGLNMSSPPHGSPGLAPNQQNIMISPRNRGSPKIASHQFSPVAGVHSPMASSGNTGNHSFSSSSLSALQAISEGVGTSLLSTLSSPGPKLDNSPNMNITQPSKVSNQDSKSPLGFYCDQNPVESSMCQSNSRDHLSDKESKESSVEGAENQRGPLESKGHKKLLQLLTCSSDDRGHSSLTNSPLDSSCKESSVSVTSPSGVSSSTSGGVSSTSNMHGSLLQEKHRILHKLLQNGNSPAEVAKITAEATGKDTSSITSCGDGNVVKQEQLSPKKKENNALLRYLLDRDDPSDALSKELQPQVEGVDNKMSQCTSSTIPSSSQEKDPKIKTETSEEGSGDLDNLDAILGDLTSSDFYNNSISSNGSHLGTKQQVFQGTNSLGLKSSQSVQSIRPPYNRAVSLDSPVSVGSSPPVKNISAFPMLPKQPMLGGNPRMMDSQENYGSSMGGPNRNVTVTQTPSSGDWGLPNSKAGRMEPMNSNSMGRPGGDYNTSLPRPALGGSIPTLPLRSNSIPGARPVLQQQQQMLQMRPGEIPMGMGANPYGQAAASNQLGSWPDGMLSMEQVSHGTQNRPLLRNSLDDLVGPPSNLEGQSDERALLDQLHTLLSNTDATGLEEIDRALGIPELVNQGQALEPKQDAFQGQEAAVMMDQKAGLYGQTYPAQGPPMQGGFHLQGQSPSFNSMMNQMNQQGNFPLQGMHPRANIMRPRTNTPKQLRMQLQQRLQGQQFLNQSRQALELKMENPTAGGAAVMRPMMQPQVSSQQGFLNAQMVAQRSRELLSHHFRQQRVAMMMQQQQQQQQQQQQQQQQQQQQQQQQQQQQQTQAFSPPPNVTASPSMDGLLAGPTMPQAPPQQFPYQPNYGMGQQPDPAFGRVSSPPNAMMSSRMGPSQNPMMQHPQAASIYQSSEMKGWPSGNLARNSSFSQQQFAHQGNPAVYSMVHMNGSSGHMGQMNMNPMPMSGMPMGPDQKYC
The subject of assay [2] is transactivating tegument protein VP16 (Human herpesvirus 1), Gal4-VP16 luciferase reporter. Description: repression of VP16-driven luciferase reporter – cell-based, luminescence, high throughput, counter-screen for SRC3 inhibitor project (AID 588794; in the data active means inhibition above about 30%). The conditions noted are these: mammalian cells, at 3.6 µM, stronger effect = higher value.
Assay [3] addresses Nuclear receptor coactivator 1 (Homo sapiens) (UniProt Q15788). Briefly: NCOA1 GAL4-fusion reporter inhibition – cell-based, luminescence, quadruplicate, confirmation (AID 588820;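 active means mean inhibition above 46.68%, the untreated control wells mean plus 3 SD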;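 further: 0% = DMSO wells and 100% = gossypol 36 µM treated wells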). The conditions noted are these: HEK293 GAL4-SRC1 luciferase reporter, at 3.6 µM, stronger effect = higher value.
Assay [4] can be described thus: repression of VP16-driven luciferase reporter – cell-based, luminescence, high throughput, counter-screen for SRC1 inhibitor project (AID 588824; in the data active means inhibition above about 25%). The conditions noted are these: cell-based VP16 transactivation luciferase luminescence; at 3.6 µM; stronger effect = higher value.
Assay [5] in a line: StAR promoter reporter inhibitors, counter-screen for LRH-1 inverse agonist project, cell-based, luminescence, high throughput (AID 651611; in the data active means inhibition above about 28%). As to conditions: StAR promoter luciferase reporter counterscreen, at 3.6 µM, stronger effect = higher value.
Assay [6] has as its target Nuclear receptor subfamily 5 group A member 2 (Homo sapiens) (UniProt O00482). Description: NR5A2 activity suppression in reporter cells – cell-based, luminescence, confirmation (AID 651613; in the data active means inhibition above about 42%;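 further: HEK293T cells co-transfected with LRH-1 and StAR promoter luciferase reporter; 0% = vehicle wells and 100% = parental cells lacking receptor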). The conditions noted are these: cell-based LRH-1 luciferase reporter, inverse agonism; at 3.6 µM; stronger effect = higher value.
Assay [7] concerns the target Steroidogenic factor 1 (Homo sapiens) (UniProt Q13285). Description: inverse agonism at SF1 nuclear receptor – cell-based, luminescence, high throughput, counter-screen for LRH-1 inverse agonist project (AID 651614; in the data active means inhibition above about 44%;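 further: cells cotransfected with StAR promoter reporter and SF1 expression vector; 0% = vehicle on cells with receptor and 100% = vehicle on cells lacking receptor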). The conditions noted are these: cell-based SF1 luciferase reporter, at 3.6 µM, stronger effect = higher value.
Assay [8] is described as follows: compounds suppressing VP16-driven luciferase signal – cell-based, luminescence, high throughput, counter-screen for LRH-1 inverse agonist project (AID 651615; in the data active means inhibition above about 33%). As to conditions: Gal4-VP16 luciferase reporter cells, at 3.6 µM, stronger effect = higher value.
Assay [9] concerns transactivating tegument protein VP16 (Human herpesvirus 1). Briefly: compounds suppressing VP16-driven luciferase signal – cell-based, luminescence, single concentration, counter-screen for SRC2 inhibitor project (AID 652007; in the data active means inhibition above about 36%). As to conditions: cell-based VP16 transactivation luciferase reporter, at 8.9 µM, stronger effect = higher value.
The target in assay [10] is Nuclear receptor coactivator 2 (Homo sapiens) (UniProt Q15596). Briefly: inhibition of GAL4-SRC2 driven luciferase expression – cell-based, luminescence, HEK293, triplicate, confirmation (AID 652008;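 active means mean inhibition above 46.5%, the solvent-only control mean plus 3 SD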;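 further: 0% = DMSO-treated cells and 100% = Gossypol at 36 µM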). The conditions noted are these: HEK293 GAL4-SRC2 luciferase reporter, at 8.9 µM, stronger effect = higher value.
Nuclear receptor coactivator 2 (Homo sapiens), sequence (Q15596 whole entry, looked up, the tested form may be a part): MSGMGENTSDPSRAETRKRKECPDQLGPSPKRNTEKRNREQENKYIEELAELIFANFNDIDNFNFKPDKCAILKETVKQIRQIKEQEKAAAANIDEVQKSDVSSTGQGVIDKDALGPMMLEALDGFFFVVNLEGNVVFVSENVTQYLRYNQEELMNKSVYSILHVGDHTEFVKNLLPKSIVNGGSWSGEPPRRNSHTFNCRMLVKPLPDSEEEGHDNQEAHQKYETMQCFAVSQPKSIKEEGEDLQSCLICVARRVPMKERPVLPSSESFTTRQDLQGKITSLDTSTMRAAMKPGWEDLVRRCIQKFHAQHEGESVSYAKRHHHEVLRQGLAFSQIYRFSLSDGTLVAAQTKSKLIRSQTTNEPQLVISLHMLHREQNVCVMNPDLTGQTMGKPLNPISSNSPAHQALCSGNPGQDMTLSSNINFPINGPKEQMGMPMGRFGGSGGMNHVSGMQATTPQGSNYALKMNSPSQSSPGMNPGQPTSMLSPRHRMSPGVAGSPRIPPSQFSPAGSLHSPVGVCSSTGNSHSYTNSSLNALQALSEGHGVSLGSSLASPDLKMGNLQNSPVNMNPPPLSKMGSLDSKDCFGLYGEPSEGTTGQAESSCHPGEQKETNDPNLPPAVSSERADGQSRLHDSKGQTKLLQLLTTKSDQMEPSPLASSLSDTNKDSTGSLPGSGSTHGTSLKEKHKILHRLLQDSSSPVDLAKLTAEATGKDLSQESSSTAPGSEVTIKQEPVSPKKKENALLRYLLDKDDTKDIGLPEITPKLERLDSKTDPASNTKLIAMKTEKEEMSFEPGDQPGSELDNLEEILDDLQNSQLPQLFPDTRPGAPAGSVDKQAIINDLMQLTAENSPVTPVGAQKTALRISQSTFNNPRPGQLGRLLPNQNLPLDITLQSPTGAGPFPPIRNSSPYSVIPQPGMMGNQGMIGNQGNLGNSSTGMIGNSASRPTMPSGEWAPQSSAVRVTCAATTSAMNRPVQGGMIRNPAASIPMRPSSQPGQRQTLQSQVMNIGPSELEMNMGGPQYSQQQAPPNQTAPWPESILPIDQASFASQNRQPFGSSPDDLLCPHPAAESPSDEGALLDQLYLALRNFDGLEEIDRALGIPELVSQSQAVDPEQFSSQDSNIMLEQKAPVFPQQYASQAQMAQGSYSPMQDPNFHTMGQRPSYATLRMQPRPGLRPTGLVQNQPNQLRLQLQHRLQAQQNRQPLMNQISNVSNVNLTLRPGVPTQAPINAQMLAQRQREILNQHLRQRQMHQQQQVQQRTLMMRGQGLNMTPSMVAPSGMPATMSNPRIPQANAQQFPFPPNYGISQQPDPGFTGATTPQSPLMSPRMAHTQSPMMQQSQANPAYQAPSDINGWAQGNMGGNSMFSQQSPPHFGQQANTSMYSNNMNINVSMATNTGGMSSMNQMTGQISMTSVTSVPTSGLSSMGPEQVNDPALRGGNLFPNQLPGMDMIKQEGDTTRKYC

Steroidogenic factor 1 (Homo sapiens), sequence (Q13285 whole entry, looked up, the tested form may be a part): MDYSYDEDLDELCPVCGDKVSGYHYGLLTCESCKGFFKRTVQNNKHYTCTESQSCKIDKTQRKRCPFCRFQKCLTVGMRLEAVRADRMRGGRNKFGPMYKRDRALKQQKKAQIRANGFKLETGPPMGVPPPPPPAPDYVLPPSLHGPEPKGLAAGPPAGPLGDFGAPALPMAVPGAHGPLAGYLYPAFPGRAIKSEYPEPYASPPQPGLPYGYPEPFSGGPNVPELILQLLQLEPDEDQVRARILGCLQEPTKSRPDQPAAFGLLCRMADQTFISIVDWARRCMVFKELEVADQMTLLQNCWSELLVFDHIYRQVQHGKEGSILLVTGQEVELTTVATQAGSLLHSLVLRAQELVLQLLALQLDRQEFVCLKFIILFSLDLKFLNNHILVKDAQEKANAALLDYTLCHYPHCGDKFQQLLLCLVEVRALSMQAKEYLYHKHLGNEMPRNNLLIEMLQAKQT
Nuclear receptor subfamily 5 group A member 2 (Homo sapiens), sequence (O00482 whole entry, looked up): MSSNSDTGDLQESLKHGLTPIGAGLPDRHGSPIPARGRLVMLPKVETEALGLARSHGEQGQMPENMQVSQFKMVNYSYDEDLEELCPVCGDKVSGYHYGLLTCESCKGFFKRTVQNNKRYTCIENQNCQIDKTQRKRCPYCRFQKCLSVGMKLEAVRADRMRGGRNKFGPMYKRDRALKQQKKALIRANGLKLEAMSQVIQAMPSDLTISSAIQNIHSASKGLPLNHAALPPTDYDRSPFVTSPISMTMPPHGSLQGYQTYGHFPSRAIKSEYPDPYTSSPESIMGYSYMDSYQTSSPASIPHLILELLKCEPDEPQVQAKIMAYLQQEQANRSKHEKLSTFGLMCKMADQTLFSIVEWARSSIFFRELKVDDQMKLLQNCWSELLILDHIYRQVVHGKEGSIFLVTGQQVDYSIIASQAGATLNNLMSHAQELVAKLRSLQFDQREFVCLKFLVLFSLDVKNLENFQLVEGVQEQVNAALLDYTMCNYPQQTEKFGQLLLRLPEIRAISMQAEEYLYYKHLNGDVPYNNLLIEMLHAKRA

With `C[C@@H](C(=O)Nc1ccc2c(c1)OCCO2)n1c(=O)[nH]c2ccccc2c1=O`, the inhibition is 34.5% in assay [1]; -0.03% in assay [2]; -4.84% in assay [3]; -17.6% in assay [4]; -11.4% in [5]; -28.3% in assay [6]. Further, the inhibition in assay [7] is 20.2%; in assay [8] it was -18.1%; in assay [9], 3.58%; in assay [10], 68.7% (active).

In the case of `O=C(CN1C(=O)c2ccccc2S1(=O)=O)c1ccc2c(c1)OCCCO2`, the inhibition was 93.3% (active) in [1]; 92.4% (active) in assay [2]; 82.5% (active) in assay [3]; 91.8% (active) in assay [4]; 91% (active) in [5]; 99.8% (active) in assay [6]. Also, the inhibition was 92.4% (active) in assay [7], 90.3% (active) in assay [8], 94.4% (active) in assay [9] and 98% (active) in assay [10].

As to `CC1CC(C)C(=O)C(C(CC2CC(=O)NC(=O)C2)OC(=O)CC(=O)c2ccccc2)C1` (stereo not given), the inhibition in [1] was 93.1% (active); in assay [2] it was 88.9% (active); in [3], 81.3% (active); in assay [4] it was 87.8% (active); in assay [5], 91.6% (active); in [6] it was 108% (active). The inhibition in [7] was 96.9% (active); in assay [8], 91.7% (active); in assay [9] it was 37.2% (active); in [10] it was 52.5% (active).

`CN=c1scc(-c2cccs2)n1/N=C/c1ccccc1O`: the inhibition in [1] is 91.6% (active); in [2], 89.5% (active); in assay [3], 80% (active); in assay [4], 81.4% (active); in assay [5], 90.6% (active); in assay [6] it was 90.4% (active). Also, the inhibition in [7] is 91.2% (active); in assay [8], 89.6% (active); in assay [9], 96.8% (active); in assay [10], 97.8% (active).

With `COC(=O)Cc1ccc(NC(=O)c2ccc(C(C)(C)C)cc2)cc1`, the inhibition in assay [1] is 55.9% (active); in assay [2], 40.7% (active); in [3], 43.4%; in assay [4] it was 44.8% (active); in assay [5] it was 54.3% (active); in assay [6] it was 76.9% (active). For the same compound, the inhibition in [7] was 67.3% (active); in assay [8], 50.8% (active); in assay [9], 21.1%; in assay [10], 92.9% (active).

Consider `CC(C)Nc1ncnc2ccc(Br)cc12`, for which the inhibition in [1] was 74.3% (active); in assay [2], 72.7% (active); in [3] it was 65.3% (active); in [4] it was 58.9% (active); in assay [5], 17.8%; in assay [6], 61.1% (active). Further, the inhibition was 58.4% (active) in assay [7], 71% (active) in assay [8], 20.2% in [9] and 65.7% (active) in [10].

Take `O=C(NCCc1ccccc1F)c1ccc2c(c1)OCCO2`: the inhibition in [1] was 67.2% (active); in [2], 57.6% (active); in [3] it was -11.5%; in assay [4], 54.6% (active); in assay [5], 65.5% (active); in assay [6], 55.3% (active). Besides, the inhibition in assay [7] was 72.4% (active); in assay [8], 60.5% (active); in [9] it was 74.1% (active); in [10] it was 89.9% (active).

As to `CC1OC2CC(=O)OC2C2=C1C(=O)c1c(O)cccc1C2=O` (stereo not given), the inhibition was 97.6% (active) in assay [1]; 95.2% (active) in [2]; 97.5% (active) in [3]; 95.2% (active) in assay [4]; 96.8% (active) in assay [5]; 110% (active) in assay [6]. Moreover, the inhibition in assay [7] is 98.2% (active); in assay [8], 96.8% (active); in [9] it was 98.9% (active); in assay [10], 99.7% (active).

With `COc1ccc(/C=C2\SC(=O)N(CCCC(=O)Nc3ccc(C(=O)O)cc3)C2=O)cc1`, the inhibition in assay [1] is 78% (active); in assay [2], 71.8% (active); in assay [3] it was 72.8% (active); in assay [4], 63.3% (active); in [5], 74.1% (active); in [6] it was 75.4% (active). Moreover, the inhibition was 71.5% (active) in assay [7], 58.1% (active) in [8], 88.3% (active) in [9] and 93.3% (active) in assay [10].

As for `CC(C)(C)C(=O)/C(=C/c1ccncc1)n1cncn1`, the inhibition in assay [1] is 69.2% (active); in [2], 55.3% (active); in assay [3], 59.9% (active); in assay [4], 48% (active); in assay [5] it was 35.2% (active); in [6], 42.6% (active). In addition, the inhibition in assay [7] was 46.5% (active); in assay [8], 69.2% (active); in assay [9], 39.9% (active); in assay [10] it was 63.3% (active).

With `Cc1cc(C(=O)COC(=O)C2=COCCO2)c(C)n1-c1ccccc1`, the inhibition was 32.9% in assay [1]; 5.84% in assay [2]; -53.9% in assay [3]; -37.1% in assay [4]; 23.9% in [5]; -86.4% in [6]. Moreover, the inhibition in assay [7] was 26.1%; in assay [8], -34.8%; in assay [9] it was 68.8% (active); in assay [10], 66.6% (active).

As to `Cc1ccccc1C(=O)N1CCN(c2ccc(NC(=O)c3ccc4c(c3)OCO4)cc2)CC1`, the inhibition was 55.4% (active) in assay [1]; 72.5% (active) in assay [2]; 60.7% (active) in assay [3]; 72.9% (active) in assay [4]; 60.1% (active) in assay [5]; 75.1% (active) in assay [6]. The inhibition was 76.1% (active) in assay [7], 80.7% (active) in assay [8], 10.2% in assay [9] and 27.1% in assay [10].

As to `CC(C)c1ccc(-c2nc3ccccc3s2)cc1`, the inhibition was 80.1% (active) in [1]; 73.8% (active) in [2]; 56% (active) in assay [3]; 53.8% (active) in assay [4]; 78.9% (active) in assay [5]; 42.9% (active) in assay [6]. In addition, the inhibition in assay [7] is 74.5% (active); in [8], 51.7% (active); in assay [9], 64.7% (active); in assay [10] it was 86.8% (active).

`CCCN(CC)c1ncnc2[nH]ncc12`: the inhibition in assay [1] was 72.3% (active); in assay [2], 52.6% (active); in assay [3], 71.4% (active); in assay [4] it was 50.1% (active); in assay [5], 25.9%; in assay [6], 45% (active). The inhibition was 37.1% in assay [7], 69.2% (active) in [8], -9.97% in assay [9] and 43.2% in assay [10].

As for `COc1ccc(S(=O)(=O)N2CCOCC2)cc1NC(=O)CCNC(=O)c1ccc([N+](=O)[O-])cc1`, the inhibition in assay [1] is 88.6% (active); in assay [2], 60.8% (active); in [3] it was 75.6% (active); in [4], 33.3% (active); in [5], 89.2% (active); in assay [6], 99.3% (active). Besides, the inhibition in [7] was 95.5% (active); in assay [8], 72.9% (active); in assay [9], 4.19%; in assay [10], 49.4% (active).
